Whole data set: some 33,000 sequences, median “E-score (-0.5 to 0.5)” near -0.0059, cut for the highest 2% near 0.26. What follows is part of a selection rich in the highest values, with near analogues and random picks from the rest.
Each sequence was assayed against T1, Cin5 (UniProt P40917) (assay: PBM E-score (8-mer binding enrichment) (E-score (-0.5 to 0.5)); higher = stronger / more preferred TF binding). Conditions: protein concentration: 100 nM; construct: GST-full length.
T1 sequence: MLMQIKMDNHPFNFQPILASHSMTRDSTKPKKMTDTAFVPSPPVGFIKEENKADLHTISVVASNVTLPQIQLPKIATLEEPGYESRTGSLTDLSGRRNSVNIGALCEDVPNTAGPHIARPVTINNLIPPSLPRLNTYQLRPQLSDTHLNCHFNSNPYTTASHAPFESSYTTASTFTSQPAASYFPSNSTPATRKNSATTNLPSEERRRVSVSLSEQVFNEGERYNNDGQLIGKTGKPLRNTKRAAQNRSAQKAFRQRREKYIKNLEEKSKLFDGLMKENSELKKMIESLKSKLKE
Protocol: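 Universal 'all 10-mer' protein binding microarrays (Agilent AMADID 015681) probed with GST-tagged S. cerevisiae TFs (full-length or DBD) made by in vitro transcription/translation (PURExpress), about 100-200 nM. Bound TF was detected with fluorescent anti-GST. Each ungapped 8-mer (which stands for itself and its reverse complement) is scored by the PBM enrichment score (E-score), a modified Wilcoxon-Mann-Whitney statistic from -0.5 to +0.5, computed with the Universal PBM Analysis Suite. Scale: above 0.35 generally sequence-specific binding.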
With TAAAGGGA the “PBM E-score” value was -0.115. For CTGCTTAA, the “PBM E-score” value was 0.00628. With TCGTAAGA the “PBM E-score” value was -0.00999. With CCCGCGCG the “PBM E-score” value was 0.138. For AATATTCG, the “PBM E-score” value was 0.19. In the case of AGTATAAC, the “PBM E-score” value is reported as -0.129. In the case of ACTACGTC, the “PBM E-score” value is reported as 0.00455. AAGCTTAA was tested, and the “PBM E-score” value was 0.164. For GTTACCAA, the “PBM E-score” value was 0.0591. With CGATGACA the “PBM E-score” value was 0.0915. For CGATATTC, the “PBM E-score” value was 0.0444. With AATATTAC the “PBM E-score” value was 0.294. In the case of CGGCTCGC, the “PBM E-score” value is reported as 0.0606. GGCTGTAA was tested, and the “PBM E-score” value was -0.129. GAGCCACC was tested, and the “PBM E-score” value was -0.354. For GCGCGGAA, the “PBM E-score” value was 0.192. In the case of AATTCCAA, the “PBM E-score” value is reported as 0.0946. With AATGATAG the “PBM E-score” value was 0.272. For CTAAGCGA, the “PBM E-score” value was 0.0261. In the case of CCCCCCTC, the “PBM E-score” value is reported as -0.465. In the case of AAGGGCGA, the “PBM E-score” value is reported as -0.241. In the case of AGTGAACT, the “PBM E-score” value is reported as 0.035. For CACTAATA, the “PBM E-score” value was 0.158. With ATATTACA the “PBM E-score” value was 0.209. AGCGCTTA was tested, and the “PBM E-score” value was 0.157. In the case of CTGCTTCC, the “PBM E-score” value is reported as -0.178. With AATAATCC the “PBM E-score” value was 0.0532. CCCTCAGG was tested, and the “PBM E-score” value was -0.164. For ACCTCATC, the “PBM E-score” value was 0.0947. With ATTGTCTA the “PBM E-score” value was 0.273. For ACTTAACA, the “PBM E-score” value was 0.0535. For ATAAGCCA, the “PBM E-score” value was 0.11. For CCACAACG, the “PBM E-score” value was -0.153. With AAATTAAA the “PBM E-score” value was 0.214. In the case of GAACCCAC, the “PBM E-score” value is reported as 0.121. ATATATTC was tested, and the “PBM E-score” value was 0.248. With CAATAATA the “PBM E-score” value was 0.276. ATTACTGA was tested, and the “PBM E-score” value was 0.108. CGAAGATA was tested, and the “PBM E-score” value was 0.266. In the case of GACCTTCC, the “PBM E-score” value is reported as -0.147. For CGCGCTGA, the “PBM E-score” value was 0.104. AACCCATT was tested, and the “PBM E-score” value was 0.114. For ATAACGCC, the “PBM E-score” value was 0.0372. With GGTTCCCA the “PBM E-score” value was -0.0888. For CGGTAATC, the “PBM E-score” value was -0.0552. In the case of TCAGTGGA, the “PBM E-score” value is reported as -0.093. For ATTACCTA, the “PBM E-score” value was 0.349. ACATAAAG was tested, and the “PBM E-score” value was 0.00631. CCGCTTAA was tested, and the “PBM E-score” value was 0.103. TATATTGA was tested, and the “PBM E-score” value was 0.287. In the case of ACTAAACC, the “PBM E-score” value is reported as -0.0367. ATCGTAAG was tested, and the “PBM E-score” value was 0.159. In the case of GTAATCTA, the “PBM E-score” value is reported as 0.354. With CTGATCGA the “PBM E-score” value was -0.179. In the case of AATCATAG, the “PBM E-score” value is reported as 0.291. For GGAAACTA, the “PBM E-score” value was -0.105. For GCCGTGAC, the “PBM E-score” value was -0.0205. ATTCCGCG was tested, and the “PBM E-score” value was 0.261. With ATATTATA the “PBM E-score” value was 0.265. ATCGGAAT was tested, and the “PBM E-score” value was 0.151. With GACGTACC the “PBM E-score” value was -0.0136. For AGGTTCTC, the “PBM E-score” value was -0.153. In the case of TAATACCA, the “PBM E-score” value is reported as 0.279. With CGCGTATC the “PBM E-score” value was 0.06. ATTCCGCA was tested, and the “PBM E-score” value was -0.0146. For CAAAAAGG, the “PBM E-score” value was -0.138. In the case of AAATAAAT, the “PBM E-score” value is reported as 0.246. In the case of ATACATAC, the “PBM E-score” value is reported as 0.0724. In the case of GAACGTAC, the “PBM E-score” value is reported as -0.115. For ATTACAAT, the “PBM E-score” value was 0.153. In the case of ATGGAATC, the “PBM E-score” value is reported as 0.242. For TAAAAACA, the “PBM E-score” value was 0.174. For CAGTTGCA, the “PBM E-score” value was -0.123. GTGGCTAA was tested, and the “PBM E-score” value was 0.181. For CATTACTA, the “PBM E-score” value was 0.189. In the case of ACATAACA, the “PBM E-score” value is reported as 0.286. In the case of AATGGTAA, the “PBM E-score” value is reported as 0.233. In the case of AGCCCCAG, the “PBM E-score” value is reported as -0.0735. For ACATGTAA, the “PBM E-score” value was 0.168. AACGCGAG was tested, and the “PBM E-score” value was 0.0992. With GTATCACA the “PBM E-score” value was 0.154. AATGGCAT was tested, and the “PBM E-score” value was 0.32. In the case of GGCCCAAC, the “PBM E-score” value is reported as -0.0745. In the case of ACTAACAT, the “PBM E-score” value is reported as 0.192. For GACTCTCC, the “PBM E-score” value was -0.189. ATAAGCGA was tested, and the “PBM E-score” value was 0.267. For ATATATAC, the “PBM E-score” value was 0.316. For ATAGTAAA, the “PBM E-score” value was 0.198. GAATATCA was tested, and the “PBM E-score” value was 0.174. ATAAGCAC was tested, and the “PBM E-score” value was 0.175. With ATGCATCA the “PBM E-score” value was 0.287. For GCTATTAA, the “PBM E-score” value was 0.0303. With ACCTAATA the “PBM E-score” value was 0.246. In the case of TATAAAAA, the “PBM E-score” value is reported as 0.176. For CGCGTCGA, the “PBM E-score” value was 0.0758. CAAGCAAG was tested, and the “PBM E-score” value was -0.103. In the case of CCTGCAAG, the “PBM E-score” value is reported as -0.215. For AGTTCGCA, the “PBM E-score” value was 0.0133. For CGTAATAG, the “PBM E-score” value was 0.223. With AATTTAGT the “PBM E-score” value was 0.284. With AAAAAATA the “PBM E-score” value was 0.213. In the case of CTCTTACA, the “PBM E-score” value is reported as 0.0444. For CCGTAATC, the “PBM E-score” value was 0.329. With ATAAATAC the “PBM E-score” value was 0.279. With CACCTCTA the “PBM E-score” value was 0.0362. For CGCTGGGC, the “PBM E-score” value was -0.295. With ACAATACA the “PBM E-score” value was 0.144. For CGCCGCAA, the “PBM E-score” value was 0.0347. In the case of GATATATA, the “PBM E-score” value is reported as 0.266. For AGATTACT, the “PBM E-score” value was 0.182. For TACGGGAA, the “PBM E-score” value was -0.108. For CGCCCCAC, the “PBM E-score” value was 0.131. With CCAGTCCG the “PBM E-score” value was -0.296. In the case of AGGAGACC, the “PBM E-score” value is reported as -0.201. With AGTATTAC the “PBM E-score” value was 0.27. AGTAGATC was tested, and the “PBM E-score” value was -0.0135. For ATTTTCCG, the “PBM E-score” value was 0.329. For ACGTATTA, the “PBM E-score” value was 0.298. CAGCTAAG was tested, and the “PBM E-score” value was -0.252. In the case of AAAGATAG, the “PBM E-score” value is reported as -0.0374. For GCACTCGA, the “PBM E-score” value was 0.0449. GCTAAGCA was tested, and the “PBM E-score” value was 0.0676. With CTTTAGTA the “PBM E-score” value was -0.00776. GGGCGAAA was tested, and the “PBM E-score” value was 0.0331. For GGATTACA, the “PBM E-score” value was 0.19. For TAATGTAA, the “PBM E-score” value was 0.33. In the case of GATAATCC, the “PBM E-score” value is reported as 0.17. In the case of CGAGATTA, the “PBM E-score” value is reported as 0.244. In the case of CTGCGAGA, the “PBM E-score” value is reported as -0.332. For CTATTATA, the “PBM E-score” value was 0.142. With CAACCGTC the “PBM E-score” value was -0.179. GAATGATA was tested, and the “PBM E-score” value was 0.291. With CGTGGTCA the “PBM E-score” value was -0.0679. For ATTACTAC, the “PBM E-score” value was 0.145. With ACATAAAC the “PBM E-score” value was 0.263. For ATATACAC, the “PBM E-score” value was 0.134. With CTATTCCA the “PBM E-score” value was 0.215. In the case of CTTATGAA, the “PBM E-score” value is reported as 0.0936. For ACTATGTG, the “PBM E-score” value was 0.0904. With CATTGCAA the “PBM E-score” value was -0.0643. With CCGCCTAA the “PBM E-score” value was -0.0943. For CACTATAA, the “PBM E-score” value was -0.0724. In the case of TAATAAAA, the “PBM E-score” value is reported as 0.235. With AATGGAAC the “PBM E-score” value was 0.103. CCTGAAAA was tested, and the “PBM E-score” value was -0.101. In the case of AAGTAACT, the “PBM E-score” value is reported as 0.186. In the case of ATTGAATA, the “PBM E-score” value is reported as 0.277. With ACATCATA the “PBM E-score” value was 0.258. For CTTATAAA, the “PBM E-score” value was 0.154. For AAATTATA, the “PBM E-score” value was 0.262. For AATAATCT, the “PBM E-score” value was 0.345. With CCTTATCA the “PBM E-score” value was 0.0994. In the case of ATTATTTA, the “PBM E-score” value is reported as 0.319. AGATATGA was tested, and the “PBM E-score” value was 0.272. With AGTAAGTA the “PBM E-score” value was 0.227. With CTGATTAC the “PBM E-score” value was 0.378. With AGTATTAA the “PBM E-score” value was 0.242. With CAAACTAA the “PBM E-score” value was 0.266. In the case of TGGAACAA, the “PBM E-score” value is reported as 0.0669. With ATTGGGTA the “PBM E-score” value was 0.0825. With AGATCATA the “PBM E-score” value was 0.186. CCCGAGTA was tested, and the “PBM E-score” value was 0.15. With CAATCATA the “PBM E-score” value was 0.201. For AAGCAATC, the “PBM E-score” value was 0.165. ATGCCCTA was tested, and the “PBM E-score” value was -0.0594. For AGCAGCGC, the “PBM E-score” value was -0.0185. In the case of AACTTTTC, the “PBM E-score” value is reported as 0.0286. In the case of CTAAACTC, the “PBM E-score” value is reported as -0.0293. ACGTGGAA was tested, and the “PBM E-score” value was -0.00812. ACACACCG was tested, and the “PBM E-score” value was -0.137. In the case of AGATCTGA, the “PBM E-score” value is reported as 0.0167. With GCATATGA the “PBM E-score” value was 0.197. In the case of ATCAACGA, the “PBM E-score” value is reported as 0.0637.

Source: the supplement of paper PMC3334620
